The text below walks through data of the antibiotic and cytotoxicity screens of Wong et al. (2023).

The campaign covered roughly 39,000 compounds. About 1,500 (3.8%) were called active. Shown is part of a subset that was picked to be rich in actives.

This experiment relates to HSkMC (human skeletal muscle cells). The experiment is described as follows: cytotoxicity call (relative viability < 0.9). Conditions: 10 µM.
`C[C@H](CO)N1C[C@H](C)[C@@H](CN(C)Cc2ccc(Oc3ccccc3)cc2)Oc2ccc(NC(=O)C3CCCCC3)cc2CC1=O`: the cytotoxicity call was “inactive”.

On to `C[C@H]1CN([C@@H](C)CO)C(=O)c2cc(NS(=O)(=O)c3ccc(F)cc3)ccc2O[C@@H]1CN(C)Cc1ccc(Cl)c(Cl)c1`, for which the cytotoxicity call was “active”.

Regarding `COc1ccc(NC(=O)Nc2cccc3c2O[C@@H](CN(C)C(=O)Nc2ccc(C(F)(F)F)cc2)[C@@H](C)CN([C@@H](C)CO)C3=O)cc1`, the cytotoxicity call was “inactive”.

For `C[C@H]1CN([C@@H](C)CO)C(=O)c2cccc(NC(=O)c3nc4ccccc4s3)c2O[C@H]1CN(C)S(=O)(=O)c1cn(C)cn1`, the cytotoxicity call is “active”.

For the compound `C[C@@H]1CN([C@@H](C)CO)C(=O)Cc2cc(NS(=O)(=O)c3ccc(F)cc3)ccc2O[C@H]1CN(C)Cc1ccc(-c2ccccc2)cc1`, the cytotoxicity call is “inactive”.

For `OC1(c2ccc(Cl)c(C(F)(F)F)c2)CCN(CCCC(c2ccc(F)cc2)c2ccc(F)cc2)CC1` [listing 1 of 2 here], the cytotoxicity call was “active”.

With `O=C(CCCCCCC(=O)Nc1ccc([C@@H]2O[C@H](CSc3ccncc3)C[C@H](c3ccccc3)O2)cc1)NO`, the cytotoxicity call was “inactive”.

Regarding `C=CCC[C@@H](Cc1ccc(F)cc1)C(=O)O[C@@H](CNC(=O)[C@@H](CC=C)CC(=O)N[C@H](CO)Cc1ccccc1)c1ccccc1`, the cytotoxicity call is “inactive”.

On to `C[C@H](CO)N1C[C@H](C)[C@H](CN(C)Cc2ccc(Cl)c(Cl)c2)Oc2ccc(NC(=O)Nc3ccccc3)cc2CC1=O`, for which the cytotoxicity call is “active”.

On to `O=S1(=O)CCC(O)CC1`, for which the cytotoxicity call is “inactive”.

On to `CN1CCCN=C1C=Cc1cccc(O)c1.O=C(O)c1cc2ccccc2c(Cc2c(O)c(C(=O)O)cc3ccccc23)c1O`, for which the cytotoxicity call was “inactive”.

`COc1ccc(S(=O)(=O)Nc2ccc3c(c2)C(=O)N([C@@H](C)CO)C[C@@H](C)[C@@H](CN(C)CC2CCCCC2)OCCCC[C@H](C)O3)cc1`: the cytotoxicity call was “inactive”.

Take `C[C@H](CO)N1C[C@H](C)[C@H](CN(C)Cc2ccncc2)OCCCC[C@H](C)Oc2ccc(NC(=O)c3ccccc3)cc2C1=O`: the cytotoxicity call was “inactive”.

Turning to `C[C@H](CO)N1C[C@H](C)[C@@H](CN(C)S(=O)(=O)c2cn(C)cn2)Oc2c(NC(=O)C3CCOCC3)cccc2C1=O`, the cytotoxicity call was “inactive”.

On to `C[C@@H]1CN([C@H](C)CO)C(=O)c2cc(NC(=O)Nc3cccc4ccccc34)ccc2O[C@H]1CN(C)Cc1ccc(C(=O)O)cc1`, for which the cytotoxicity call is “inactive”.

For the compound `COc1cc(C)c(C(=O)Oc2cc(C)c(C(=O)O)c(O)c2)c(O)c1`, the cytotoxicity call was “inactive”.

For the compound `NC(=O)NCC#Cc1ccc2c(c1)[C@]1(C(=O)N2)[C@H](c2ccccc2OCCO)N2[C@H](c3ccccc3)[C@H](c3ccccc3)OC(=O)[C@H]2[C@@H]1C(=O)N1CCCCCCC1`, the cytotoxicity call is “inactive”.

`C[C@@H]1CCCCO[C@H](CN(C)C(=O)Nc2cccc3ccccc23)[C@H](C)CN([C@@H](C)CO)C(=O)c2cc(NC(=O)C3CCCCC3)ccc2O1`: the cytotoxicity call was “inactive”.

As for `COc1ccc(-c2ccc3c(c2)O[C@H](CN(C)CC2CCOCC2)[C@@H](C)CN([C@@H](C)CO)S3(=O)=O)cc1`, the cytotoxicity call was “inactive”.

Take `C[C@H](CO)N1C[C@H](C)[C@H](CN(C)C(=O)Nc2cccc3ccccc23)Oc2ccc(NC(=O)Nc3ccc(F)cc3)cc2C1=O`: the cytotoxicity call is “inactive”.

As for `CN1C2=CC(=O)/C(=N\NC(N)=O)C=C2C[C@H]1S(=O)(=O)O`, the cytotoxicity call was “inactive”.

As to `CC(C)NC(=O)N(C)C[C@@H]1Oc2ccc(NC(=O)C3CCCCC3)cc2C(=O)N([C@H](C)CO)C[C@@H]1C`, the cytotoxicity call is “inactive”.

Take `C[C@@H]1CCCCO[C@H](CN(C)C)[C@@H](C)CN([C@H](C)CO)C(=O)c2cc(NS(=O)(=O)c3cn(C)cn3)ccc2O1`: the cytotoxicity call was “inactive”.

For the compound `C[C@H]1CCCCO[C@H](CN(C)C(=O)NC2CCCCC2)[C@@H](C)CN([C@@H](C)CO)C(=O)c2cc(NS(=O)(=O)c3cccs3)ccc2O1`, the cytotoxicity call is “inactive”.

Turning to `COc1ccc(CN(C)C[C@H]2Oc3c(NC(=O)Nc4ccc(C(F)(F)F)cc4)cccc3C(=O)N([C@@H](C)CO)C[C@H]2C)cc1`, the cytotoxicity call was “inactive”.

On to `C[C@@H]1CN([C@H](C)CO)C(=O)Cc2cc(NS(=O)(=O)c3cccs3)ccc2O[C@@H]1CN(C)Cc1ccc(Cl)c(Cl)c1`, for which the cytotoxicity call is “active”.

Take `C[C@H]1CN([C@@H](C)CO)C(=O)c2cc(Br)cnc2O[C@@H]1CN(C)S(C)(=O)=O`: the cytotoxicity call is “inactive”.

On to `C[C@H](CO)N1C[C@H](C)[C@@H](CN(C)CC2CC2)OCCCC[C@H](C)Oc2ccc(NC(=O)Cc3ccccc3)cc2C1=O`, for which the cytotoxicity call is “inactive”.

With `C[C@H]1CN([C@@H](C)CO)C(=O)c2cc(NC(=O)Nc3cccc4ccccc34)ccc2O[C@H]1CN(C)Cc1ccc(C(F)(F)F)cc1`, the cytotoxicity call was “active”.

On to `C[C@@H]1CN([C@H](C)CO)C(=O)Cc2cc(NC(=O)Nc3ccc(C(F)(F)F)cc3)ccc2O[C@@H]1CN(C)S(C)(=O)=O`, for which the cytotoxicity call was “inactive”.

Take `O=C(C[C@@H]1C=C[C@H](NC(=O)Nc2ccc3c(c2)OCO3)[C@H](CO)O1)NCCCN1CCOCC1`: the cytotoxicity call is “inactive”.

Turning to `CCOC(=O)[C@H]1C/C=C/C[C@H](C(=O)OCC)C(=O)O[C@H]2[C@@H](OC)O[C@H](CO)[C@@H](OC(=O)c3ccc(Br)cc3)[C@@H]2OC1=O`, the cytotoxicity call is “inactive”.

Take `C[C@H](CO)N1C[C@H](C)[C@@H](CN(C)Cc2ccc(Oc3ccccc3)cc2)Oc2ccc(NS(=O)(=O)c3ccc(Cl)cc3)cc2C1=O`: the cytotoxicity call was “inactive”.

With `C[C@@H]1CN([C@@H](C)CO)C(=O)Cc2cc(NS(=O)(=O)c3cccs3)ccc2O[C@@H]1CN(C)Cc1ccc(Cl)c(Cl)c1`, the cytotoxicity call is “inactive”.

Regarding `C[C@@H]1CN([C@@H](C)CO)C(=O)c2ccccc2-c2ccccc2CO[C@H]1CN(C)C(=O)Nc1ccc(F)cc1`, the cytotoxicity call is “inactive”.

As to `C[C@@H]1CN([C@H](C)CO)C(=O)c2cc(C#Cc3ccccc3F)cnc2O[C@H]1CN(C)C(=O)c1ccc2c(c1)OCO2`, the cytotoxicity call is “inactive”.

In the case of `COc1ccccc1C#Cc1ccc2c(c1)O[C@@H](CN(C)Cc1ccncc1)[C@@H](C)CN([C@H](C)CO)S2(=O)=O`, the cytotoxicity call was “inactive”.

As to `C[C@H]1CN([C@@H](C)CO)C(=O)c2cccc(NC(=O)Nc3ccc(F)cc3)c2O[C@@H]1CN(C)Cc1ccc(Cl)c(Cl)c1`, the cytotoxicity call was “active”.

Turning to `COc1ccc(S(=O)(=O)N(C)C[C@H]2Oc3ccc(NC(=O)Nc4c(C)noc4C)cc3C(=O)N([C@@H](C)CO)C[C@H]2C)cc1`, the cytotoxicity call was “inactive”.

On to `C[C@H]1CCCCO[C@H](CN(C)Cc2ccc(C(F)(F)F)cc2)[C@@H](C)CN([C@@H](C)CO)C(=O)c2cc(NC(=O)Nc3ccccc3)ccc2O1`, for which the cytotoxicity call is “active”.

In the case of `C[C@H]1CN([C@@H](C)CO)C(=O)c2cc(NC(=O)Nc3ccc4c(c3)OCO4)ccc2O[C@H]1CN(C)Cc1ccc(C(F)(F)F)cc1`, the cytotoxicity call was “inactive”.

In the case of `COc1ccc(NC(=O)Nc2ccc3c(c2)C(=O)N([C@@H](C)CO)C[C@@H](C)[C@@H](CN(C)C(=O)NC2CCCCC2)OCCCC[C@H](C)O3)cc1`, the cytotoxicity call was “inactive”.

For the compound `Clc1ccc(C(c2ccc(Cl)cc2)[n+]2ccn(C[C@@H](OCc3ccc(Cl)cc3Cl)c3ccc(Cl)cc3Cl)c2)cc1`, the cytotoxicity call is “active”.

For `COc1ccc(S(=O)(=O)Nc2ccc3c(c2)C(=O)N([C@@H](C)CO)C[C@@H](C)[C@@H](CN(C)Cc2ccc(-c4ccccc4)cc2)O3)cc1`, the cytotoxicity call is “active”.

Take `COc1ccc2c(c1)/C(=N\O)C(=O)N2`: the cytotoxicity call was “inactive”.

With `C[C@@H]1CN([C@H](C)CO)C(=O)c2cccc(NC(=O)Nc3ccc(F)cc3)c2O[C@H]1CN(C)Cc1ccc(Cl)c(Cl)c1`, the cytotoxicity call is “active”.

Take `C[C@H](CO)N1C[C@H](C)[C@H](CN(C)Cc2ccc(-c3ccccc3)cc2)Oc2ccc(NC(=O)Nc3ccccc3)cc2C1=O`: the cytotoxicity call is “inactive”.

As for `C[C@@H]1CCCCO[C@@H](CN(C)S(=O)(=O)c2ccc(F)cc2)[C@@H](C)CN([C@H](C)CO)C(=O)c2cc(NC(=O)c3ccccc3)ccc2O1`, the cytotoxicity call is “inactive”.

As for `COc1ccc(S(=O)(=O)N(C)C[C@H]2Oc3ccc(NC(=O)CCCN(C)C)cc3CC(=O)N([C@@H](C)CO)C[C@@H]2C)cc1`, the cytotoxicity call was “inactive”.

In the case of `Cc1noc(C)c1NC(=O)N(C)C[C@H]1Oc2c(NC(=O)NC(C)C)cccc2C(=O)N([C@@H](C)CO)C[C@@H]1C`, the cytotoxicity call is “inactive”.

For `O=C(O)CCSC[C@@H]1O[C@H]2O[C@@H]3[C@@H](O)[C@H](O)[C@H](O[C@@H]4[C@@H](O)[C@H](O)[C@H](O[C@@H]5[C@@H](O)[C@H](O)[C@H](O[C@@H]6[C@@H](O)[C@H](O)[C@H](O[C@@H]7[C@@H](O)[C@H](O)[C@H](O[C@@H]8[C@@H](O)[C@H](O)[C@H](O[C@@H]9[C@@H](O)[C@H](O)[C@H](O[C@@H]1[C@@H](O)[C@@H]2O)O[C@H]9CSCCC(=O)O)O[C@H]8CSCCC(=O)O)O[C@H]7CSCCC(=O)O)O[C@H]6CSCCC(=O)O)O[C@H]5CSCCC(=O)O)O[C@H]4CSCCC(=O)O)O[C@H]3CSCCC(=O)O`, the cytotoxicity call is “inactive”.

`C[C@H]1CN([C@@H](C)CO)C(=O)Cc2cc(NS(=O)(=O)c3ccc(F)cc3)ccc2O[C@@H]1CN(C)Cc1ccc(Cl)c(Cl)c1`: the cytotoxicity call is “inactive”.

In the case of `C[C@@H]1CN([C@@H](C)CO)C(=O)c2cc(NC(=O)Cn3cnnn3)ccc2O[C@@H]1CN(C)Cc1ccc(C(F)(F)F)cc1`, the cytotoxicity call was “inactive”.

Take `COc1cccc(-c2ccc3c(c2)O[C@H](CN(C)C(=O)C2CCOCC2)[C@H](C)CN([C@H](C)CO)S3(=O)=O)c1`: the cytotoxicity call is “inactive”.

Regarding `COc1ccc(NC(=O)Nc2cccc3c2O[C@H](CN(C)Cc2ccc(-c4ccccc4)cc2)[C@H](C)CN([C@H](C)CO)C3=O)cc1`, the cytotoxicity call was “active”.

As for `C[C@H](CO)N1C[C@H](C)[C@H](CN(C)Cc2cccc(C(F)(F)F)c2)Oc2ncc(-c3cccc(F)c3)cc2C1=O`, the cytotoxicity call is “inactive”.

As for `CN1C[C@H](O)COC[C@@H]2O[C@@H](CC(=O)N3CCN(c4ccccc4)CC3)CC[C@H]21`, the cytotoxicity call was “inactive”.

As for `C[C@@H]1CN([C@@H](C)CO)C(=O)c2cccc(NC(=O)Nc3ccccc3)c2O[C@H]1CN(C)Cc1ccc(C(=O)Nc2ccccc2N)cc1`, the cytotoxicity call is “inactive”.

For the compound `COc1ccc(S(=O)(=O)N(C)C[C@@H]2Oc3ccc(NS(C)(=O)=O)cc3CC(=O)N([C@@H](C)CO)C[C@H]2C)cc1`, the cytotoxicity call was “inactive”.

`Cc1noc(C)c1S(=O)(=O)Nc1ccc2c(c1)C(=O)N([C@@H](C)CO)C[C@@H](C)[C@@H](CN(C)S(=O)(=O)c1cn(C)cn1)OCCCC[C@@H](C)O2`: the cytotoxicity call is “inactive”.

Turning to `C=CCN1C(=O)[C@]2(O[C@H](CCO)[C@@H]([Si](C)(C)c3ccc(OC)cc3)[C@@H]2C)c2cc(N3C(=O)c4cccc5cccc3c45)ccc21`, the cytotoxicity call was “active”.

On to `OC1(c2ccc(Cl)c(C(F)(F)F)c2)CCN(CCCC(c2ccc(F)cc2)c2ccc(F)cc2)CC1` [listing 2 of 2 here], for which the cytotoxicity call is “active”.

For `CS(=O)(=O)Nc1ccc2c(c1)[C@H]1C[C@H](CC(=O)NCc3ccc(-c4ccccc4)cc3)O[C@@H](CO)[C@H]1O2`, the cytotoxicity call was “inactive”.

`O=C(C=CC=Cc1ccc2c(c1)OCO2)N1CCCCC1`: the cytotoxicity call is “inactive”.

On to `C[C@H](CO)N1C[C@H](C)[C@@H](CN(C)Cc2ccc(C(=O)O)cc2)OCCCC[C@H](C)Oc2ccc(NC(=O)C3CCCCC3)cc2C1=O`, for which the cytotoxicity call was “inactive”.

Consider `C[C@H](CO)N1C[C@H](C)[C@H](CN(C)S(=O)(=O)c2cccs2)Oc2c(NS(=O)(=O)c3cn(C)cn3)cccc2C1=O`, for which the cytotoxicity call is “inactive”.

For `COCCCN1C(=O)[C@@]2(Cc3ccccc31)c1ccccc1C(=O)N(Cc1ccccc1)[C@H]2c1ccc(CO)cc1`, the cytotoxicity call is “inactive”.
